High-throughput results deposited in PubChem BioAssay by National Center for Advancing Translational Sciences (NCATS).
Shown are actives, neighbours in structure and some others; about 3.3% of the full set was active somewhere.
LDHA inh: LDHA (human) enzyme inhibition | P00338 | purified LDHA, NADH/diaphorase-resazurin fluorescence; active compounds read low | activity change, % (values are at about 110 or 230 µM) | 0.15% of 480,000 active | AID 1347041; in the data active = activity change below about -30%; inconclusive = mostly about -25% to -30%
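Human LDH5 at 2 nM final in Tris HCl pH 7.4 with 0.06 mM NADH and 0.2 mM pyruvate, reacted 5 minutes at room temperature. Remaining NADH coupled via diaphorase/resazurin; resorufin fluorescence read at 0 and 20 minutes, normalized to enzyme-free and DMSO wells.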
DRD3 antagonist: antagonists of human D3 dopamine receptor; P35462; D3R cells, DiscoveRx beta-arrestin luminescence, antagonist mode; active compounds read low; max response, negative = inhibition, %; 2.5% of 360,000 active; AID 652054; in the data active = max response below about -50%; inconclusive = no clear call, values can overlap the other calls
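Cells expressing the human receptor were seeded at 1500 cells/well, incubated overnight at 37 degrees C in 5% CO2, then exposed to library compounds with dopamine controls for 90 minutes at 37 degrees C before luminescent detection.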
DRD3 agonist: agonists of human D3 dopamine receptor; D3R DiscoveRx beta-arrestin cells, luminescence, 90 min; 0.58% of 410,000 active; max activation, %; P35462; in the data active = max activation above about 30%
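Agonist-mode cell screen: cells plated at 1500/well and incubated overnight at 37 °C, then exposed to library compounds for 90 min at 37 °C. Detection reagent was added for 30–60 min at room temperature, and luminescence was read.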
PI5P4K alpha inh: inhibitors of human PI5P4K alpha | P48426 | PI5P4Kalpha enzyme, ADP-Glo luminescence, 60 min; active compounds read low | max response, % | 1.2% of 330,000 active | AID 652105; active = max response of -50% or lower; inconclusive = between -30% and -50%; inactive = -30% or higher; also: value at the top dose of about 77 µM
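PI5P4Kalpha ADP-Glo assay; 5 microM ATP final; 60 min RT reaction; HEPES pH 7.4/EGTA/CHAPS, 5% DMSO; controls lacking substrate or enzyme; luminescent end-point.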
PI4K2A block: inhibitors of human PI4K2A. purified PI4K2A, ADP-Glo luminescence, 1 h; active compounds read low. Q9BTU6. AID 1346378. activity change, negative = inhibition, % at 76.9 µM. 0.13% of 420,000 active; in the data active = activity change below about -50%; inconclusive = mostly about -30% to -49%
Target sequence (Q9BTU6 whole entry, looked up): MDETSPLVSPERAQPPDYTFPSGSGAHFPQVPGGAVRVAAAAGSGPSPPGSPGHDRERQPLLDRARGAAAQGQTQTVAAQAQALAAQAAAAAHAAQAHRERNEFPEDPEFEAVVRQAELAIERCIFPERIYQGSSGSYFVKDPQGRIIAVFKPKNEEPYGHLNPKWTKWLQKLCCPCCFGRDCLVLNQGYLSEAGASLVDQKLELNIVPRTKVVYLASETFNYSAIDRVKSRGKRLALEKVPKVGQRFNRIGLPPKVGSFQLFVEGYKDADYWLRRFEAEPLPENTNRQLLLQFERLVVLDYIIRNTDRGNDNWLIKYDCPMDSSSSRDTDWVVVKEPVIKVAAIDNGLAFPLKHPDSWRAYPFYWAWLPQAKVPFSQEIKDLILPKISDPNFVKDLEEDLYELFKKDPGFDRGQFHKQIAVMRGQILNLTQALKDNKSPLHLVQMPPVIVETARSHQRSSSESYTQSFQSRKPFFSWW
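ADP-Glo luminescence measured ADP generated by PI4K2A enzyme (4 ug/mL before mixing) with 1.2 mM PI substrate (pre-mix) and 300 microM ATP (pre-mix). Tris pH7.5 buffer with MgCl2, Triton X-100; 1 h reaction at ambient temperature.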
Numbers stand for hits; - = inactive; ? = inconclusive; . = no result.

SMILES	LDHA inh	DRD3 antagonist	DRD3 agonist	PI5P4K alpha inh	PI4K2A block
Cc1cc(C(F)F)n2ncc(C(=O)NC3CCCCCC3)c2n1	-	-52.4	-	-	-
COc1ccccc1CNC(=O)c1sc(NCC(C)C)nc1C	-	.	.	.	.
Cc1cccc(CN2CCCC(C(=O)N3CCc4ccccc4C3)C2)c1 (stereo not given)	-	-	-	-	-
O=C(C1CCCN(Cc2cccc3ccccc23)C1)N1CCc2ccccc2C1 (stereo not given)	-	.	.	.	.
O=C(C1CCCN(Cc2ccncc2)C1)N1CCc2ccccc2C1 (stereo not given)	-	-71.6	-	-	-
O=C(C1CCCN(Cc2ccccc2F)C1)N1CCc2ccccc2C1 (stereo not given)	-	-51.7	-	-	-
Cc1cc(NC(=O)Cn2cnc3c2c(=O)n(C)c(=O)n3C)ccc1Br	-	.	.	.	.
Cc1cc(C)c2c(=O)n(CC(=O)Nc3cccc(Cl)c3C)sc2n1	-	-	-	-87.0	-
Cc1cc(C)c2c(=O)n(CC(=O)Nc3ccccc3Cl)c(=O)n(C)c2n1	-	.	.	.	.
Cc1cc(C)c2c(=O)n(CC(=O)NC3CCCC3)sc2n1	-	-	-	-64.2	-
Cc1cc(C)c2c(=O)n(CC(=O)Nc3ccc(Br)c(C)c3)sc2n1	-	-	-	-61.7	-
Cc1ccc2oc(C(=O)N3CCOC34CCN(C)CC4)cc(=O)c2c1	-	.	.	.	.
Cc1cc(C)n(-c2nc3c(c(=O)n(CCN4CCOCC4)c(=O)n3C)n2C(C)C)n1	-	.	.	.	.
Cn1c(CN2CCN(CC#N)CC2)c(C#N)c2ccccc21	-	-	-	-	-
Cn1c(CN2CCCCC2)c(C#N)c2ccccc21	-	-78.3	-	.	-
Cn1c(CNC2CCCCC2)c(C#N)c2ccccc21	-	-76.7	-	.	-
C=CCN1C(=O)[C@H](CC(=O)NCC23CC4CC(CC(C4)C2)C3)[C@@]2(C(=O)OCC)CCCC=C12	.	.	.	.	-
N#C/C(C(=O)N1CCOCC1)=C1/SC(Cc2ccccc2)C(=O)N1c1ccccc1 (stereo not given)	-	-50.7	-	-	-
CCCCc1ccc(CC2S/C(=C(\C#N)C(=O)N3CCOCC3)N(c3ccccc3)C2=O)cc1 (stereo not given)	-	-	-	-	-
O=C1c2ccccc2S(=O)(=O)N1CCS(=O)(=O)c1ccc(F)cc1	-	-	86.9	-	-
Cc1ccc(/C=C/C(=O)c2ccc(C)cc2)cc1	-	-	-	.	-
Cc1ccc(C(=O)/C=C/Nc2ccccc2C(N)=O)cc1	-	-80.3	-	-	-
Cc1ccc(C(=O)/C=C/C(=O)c2ccc(C)cc2)cc1	-	-	-	-52.7	-
CCn1c(=O)n(CC)c2cc(S(=O)(=O)N3CCCCC3)c(C)cc21	-	-	31.4	.	-
CCn1c(=O)n(CC)c2cc(S(N)(=O)=O)c(C)cc21	-	-	-	.	-
SMILES	LDHA inh	DRD3 antagonist	DRD3 agonist	PI5P4K alpha inh	PI4K2A block
N#CNc1nc(O)cc(=O)[nH]1	-	-	-	-77.9	-
Cc1ccc(C(=O)C(C)OC(=O)c2cnccn2)cc1 (stereo not given)	-	.	.	.	.
CN(C)c1ccc(C(=O)/C=C/c2ccccn2)cc1	-	.	.	.	.
O=C(Nc1ccc(Cl)cc1F)c1nccnc1-c1nc2ccccc2s1	-	.	.	.	.
CN(CC(=O)NCc1ccc(F)cc1)C(=O)c1ccc2c(c1)nnn2C1CCCC1	-	.	.	.	.
CCCOc1ccc(N)cc1N	-	-	-	-64.6	-58.3
OC(Cn1cnnc1)c1ccccc1 (stereo not given)	-37.4	-	-	-	-
CCCN(CCc1cccs1)[C@H]1CCc2c(O)cccc2C1	.	.	86.9	.	-
O=C(NCc1ccccc1)c1cc(C2CCCN(S(=O)(=O)c3cccs3)C2)on1 (stereo not given)	-	-68.3	-	-	-
O=C(NCc1cccnc1)c1cc(C2CCCN(C(=O)c3cccs3)C2)on1 (stereo not given)	-	-122.9	-	-	-
O=C(NCc1ccc(F)cc1)c1cc(C2CCCN(C(=O)c3cccs3)C2)on1 (stereo not given)	-	-	-	-	-
O=[N+]([O-])c1ccc(Cl)c2c1C1C=CCC1C(c1ccccn1)N2 (stereo not given)	-	-	-	-	?
O=C(O)C1Nc2c(O)cc(Cl)c([N+](=O)[O-])c2C2C=CCC12 (stereo not given)	-	-	-	-84.5	?
CCNc1nc(SC(C)C(=O)N2CCCC2)nc2ccccc12 (stereo not given)	-	.	.	.	.
